# Reference: PubChem BioAssay (Tox21)
# Results filed as inconclusive are left out. Active and inactive are the calls of the source. Calls come from the whole dose curve; as a rule, active = well fitted inhibition curve with a large enough effect in the repeat runs; inconclusive = weak or mixed curves, or effect the other way; inactive = no such curve, though single readings can be large or run the other way.
# Experiment: qHTS assay to identify small molecule antagonists of the retinoic acid receptor (RAR) signaling pathway (AID 1159552; note: nearly all actives have a fitted effect of over 50% in size)
# Conditions: C3RL4 RARE luciferase reporter, retinol-stimulated, 6 h; series mostly up to 92.4 µM; activity, negative = inhibition: at the top concentration
# Description: National Center for Advancing Translational Sciences [NCATS]
# NIH Chemical Genomics Center [NCGC]
# U.S. Environmental Protection Agency [EPA]
# National Institutes of Environmental Health Sciences [NIEHS]
# National Toxicology Program [NTP]
# U.S. Food and Drug Administration [FDA]
# All-trans Retinoic acid (atRA) is the potent natural metabolite of retinol and plays an important role in normal embryonic development and maintenance of cellular phenotype in adult animals. atRA is the activating ligand for the retinoic acid receptors (RARs) which form heterodimers with retinoid X receptors (RXRs) on the retinoic acid response element (RARE). Through activation of the RAR/RXRs nuclear receptors, atRA regulates the transcription of a large number of protein-coding genes and regulatory RNAs. Intracellular levels of atRA are controlled by the retinol signaling pathway (RSP) that regulates the biosynthesis and catabolism of atRA to maintain physiological levels. Chemicals that interfere with the RSP can cause abnormal intracellular levels of atRA and therefore are potential developmental toxicants. To assess compounds for the potential adverse effect on embryonic development through interfering with retinol signaling, a cell-based RARE luciferase reporter gene assay was used. C3RL4 cell line (OARSA/CFSAN/FDA, Laurel, MD) was used to screen Tox21 10K compound library for identifying inhibitors of the RSP.
# Tox21 Assay Protocol Summary:
# C3RL4 cells were seeded at 1,000/well in 4 uL of assay medium into white solid 1,536-well tissue culture plates (Greiner Bio-One North America Inc. Monroe, NC) using a Multidrop Combi (Thermo Scientific, Waltham, MA) dispenser. After incubation at 37 C and 5% CO2 for an overnight, 23 nL of compounds dissolved in DMSO, positive control or DMSO only were transferred by a Pintool station (Kalypsys, San Diego, CA). One ul of 1 uM (final concentration) of Retinol was added right after the compound addition by using a Flying Reagent Dispenser (FRD) (Aurora Discovery, San Diego, CA). After 6 hr incubation at 37 C and 5% CO2, 5 uL of Amplite Luciferase reagent (AAT Bioquest Inc. Sunnyvale, CA) was added to each assay plate using an FRD. Luminescence was quantified on a ViewLux plate reader (PerkinElmer, Waltham, MA) after 30 min incubation at room temperature.
# % is set by controls: 0 for no effect and ±100 for the full control effect; potency is the fitted concentration of half-maximal effect.
SMILES,"activity, negative = inhibition",Potency
CCCCC(CC)COC(=O)CCCCC(=O)OCC(CC)CCCC (stereo not given),34.5% (inactive),
Cc1ccccc1N=O,-10.3% (inactive),
CC(C)(C)OCC1CO1 (stereo not given),-4.39% (inactive),
ClC1=C(Cl)[C@]2(Cl)[C@@H]3[C@@H](Cl)[C@H]4O[C@H]4[C@@H]3C1(Cl)C2(Cl)Cl,,68.6 µM (active)
c1cc(OCC2CO2)cc(OCC2CO2)c1 (stereo not given),35.6% (inactive),
O=C(Nc1ccccc1-c1ccc(Cl)cc1)c1cccnc1Cl,127% (inactive),
Cc1cccc(C)c1[N+](=O)[O-],-84.2% (inactive),
OCC(CBr)(CBr)CBr,35% (inactive),
Nc1ccccc1[N+](=O)[O-],5.23% (inactive),
COCCOC(=O)c1ccccc1C(=O)OCCOC,6.64% (inactive),
Cc1cc(C)c(C(=O)P(=O)(c2ccccc2)c2ccccc2)c(C)c1,14.3% (inactive),
Clc1ccccc1-c1ccccc1Cl,-1.15% (inactive),
C=CC(=O)OCCCCCCCC(C)C,-0.043% (inactive),
OC(Cc1ccccc1Cl)(Cn1[nH]cnc1=S)C1(Cl)CC1 (stereo not given),19% (inactive),
O=C(c1ccccc1)C(Cl)Cl,,24.3 µM (active)
Brc1ccc(-c2ccccc2)cc1,23.3% (inactive),
Brc1ccccc1-c1ccccc1,0.198% (inactive),
Cc1ccc(N)c([N+](=O)[O-])c1,21.3% (inactive),
Nc1cccc(C(F)(F)F)c1,8.52% (inactive),
COc1ccccc1[N+](=O)[O-],6.01% (inactive),

SMILES,"activity, negative = inhibition",Potency
CC(CCl)OP(=O)(OC(C)CCl)OC(C)CCl (stereo not given),-26.6% (inactive),
Cc1nnc2n1-c1sc(CCc3ccc(CC(C)C)cc3)cc1C(c1ccccc1Cl)=NC2C (stereo not given),,33.5 µM (active)
Fc1c(F)c(F)c(Br)c(F)c1F,6.32% (inactive),
Nc1ccc(Cl)cc1[N+](=O)[O-],6.13% (inactive),
Brc1c2ccccc2c(Br)c2ccccc12,4.27% [at 8.39 µM] (inactive),
Nc1ccc2c3c(cccc13)-c1ccccc1-2,86.4% (inactive),
CCCCCCCC#N,158% (inactive),
N#Cc1cc([N+](=O)[O-])ccc1N,-1.45% (inactive),
O=[N+]([O-])c1cccc(Cl)c1Cl,-4.26% (inactive),
c1ccc2c(c1)Sc1ccccc1N2CC1CN2CCC1CC2 (stereo not given),,29.8 µM (active)
Oc1cc(Cl)cc(Cl)c1Cl,,62.6 µM (active)
Oc1ccc(Cl)cc1Cc1cc(Cl)ccc1O,,26.6 µM (active)
CC(C)=O,-0.889% (inactive),
C=CCOC(=O)c1ccccc1C(=O)OCC=C,-12.7% (inactive),
O=[N+]([O-])c1ccc2ncccc2c1,109% (inactive),
OCC(c1ccc(Cl)cc1)c1ccc(Cl)cc1,,43.3 µM (active)
CC1COC(Cn2cncn2)(c2ccc(Oc3ccc(Cl)cc3)cc2Cl)O1 (stereo not given),6.02% (inactive),
COc1ccc(CCN2CCC(Nc3nc4ccccc4n3Cc3ccc(F)cc3)CC2)cc1,,1.25 µM (active)
O=C1OC(=O)c2c(Cl)c(Cl)c(Cl)c(Cl)c21,2.48% (inactive),
COc1ccc(C(c2ccc(OC)cc2)C(Cl)(Cl)Cl)cc1,-28.8% (inactive),
